Most compounds without a hit are left out; they make up all but 10% or so of the library.
HP1b binding inh: HP1-beta chromodomain-methylated histone interaction inhibition; P83916; AlphaScreen HP1-beta / biotin-H3K9me3 peptide binding; Potency, µM (titrated, usually from 114 µM), without a hit: at the highest dose activity change, negative = inhibition, actives largely listed as inhibitors; actives 0.56% (n = 390,000); note: nearly all actives have a fitted effect of over 70% in size
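AlphaScreen: HP1-beta (50 nM) preformed 30 min with biotin-H3(1-18)K9me3 peptide (50 nM) in PBS pH 7.4, 0.01% Tween-20. Compound added for 30 min at RT, then streptavidin donor/nickel chelate acceptor beads (10 ug/mL) for 30 min.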
GLS inh: blocks human kidney-isoform glutaminase activity | actives 0.21% (n = 410,000) | Potency, µM (highest dose often 45.5 µM), without a hit: top-dose activity change, negative = inhibition, hits mostly inhibitors | O94925 | GLS enzymatic activity, qHTS titration; note: % is set by controls: 0 for no effect and ±100 for the full control effect
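Coupled fluorescence readout: glutamate oxidase/HRP/Amplex Red detect glutamate formed by hKGA from L-glutamine (1 mM solution added). Buffer 45 mM KH2PO4 pH 8.2, 0.02% Tween-20; reads at t0 and 30 min RT.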
G9a inh: blocks human histone lysine methyltransferase G9a | Q96KQ7 | G9a H3K9 monomethylation, AlphaScreen, 2 h | Potency, µM (top dose mostly 102 µM), for inactives: at the highest dose activity, negative = inhibition, hits mostly inhibitors | actives 8.8% (n = 350,000) | AID 504332; note: % is set by controls: 0 for no effect and ±100 for the full control effect; nearly all actives have a fitted effect of over 75% in size
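Using a bead-based AlphaScreen, monomethylated H3K9 product from 2 h room-temperature reactions (G9a 20 nM, peptide 500 nM, SAM 20 uM) was detected with 0.5 ug/mL rabbit anti-H3K9me1 antibody.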
BAZ2B inh: BAZ2B (human) inhibition | actives 4.4% (n = 360,000) | AlphaScreen BAZ2B-H3K14Ac peptide displacement | Q9UIF8 | Potency, µM (series often up to 114 µM), for the others: at the top dose activity change, negative = inhibition, usual class: inhibitors; note: % is set by controls: 0 for no effect and ±100 for the full control effect; nearly all actives have a fitted effect of over 60% in size
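AlphaScreen displacement: compounds (up to 110uM) incubated 30 min at room temperature with a preformed 50 nM BAZ2B/50 nM biotinylated H3K14Ac peptide complex in PBS pH 7.4 with Tween-20. Donor and acceptor beads at 10 ug/mL final added, 20 min light-protected before reading.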
JMJD2A Tudor: blocks the human JMJD2A Tudor domain; O75164; AlphaScreen JMJD2A-Tudor / H3K4me3 peptide binding; Potency, µM (titrated, usually from 114 µM), inactives show at the highest dose activity change, negative = inhibition, most hits filed as inhibitors; actives 4.4% (n = 390,000); note: % is set by controls: 0 for no effect and ±100 for the full control effect; nearly all actives have a fitted effect of over 50% in size
An asterisk follows results filed as active; ? = inconclusive; . = not tested or not shown; [ ] = dose if it differs, or a comment. Calls come from the whole dose curve; as a rule, active = well fitted curve in the direction sought with a large enough effect; inconclusive = small, poorly fitted or top-dose-only effect, or another doubt; inactive = no such curve, though single readings can be large; an effect the other way counts as inactive or inconclusive. Potency is the fitted concentration of half-maximal effect.

SMILES	HP1b binding inh	GLS inh	G9a inh	BAZ2B inh	JMJD2A Tudor
Cc1cc(C)c([N+](=O)[O-])cc1NC(=O)CCSc1ccccc1Cl	19%	1%	12%[59 µM]	4%	-13%
CC(=O)Nc1cccc(NC(=O)c2ccc(C)c([N+](=O)[O-])c2)c1	7%	0%	-37%	-17%	-6%
CC(C)Oc1ccc(C(=O)Nc2ccc3c(c2)n(C)c(=O)n3C)cc1	49%	-5%	-2%	?	-9%
CCC(C)NC(=O)CCn1c(-c2ccc(F)cc2)cc(C(C)=O)c1C (stereo unspecified)	11%	0%	-11%	?	-28%
O=C(COC(=O)c1ccc2c(c1[N+](=O)[O-])C(=O)c1ccccc1C2=O)NC1CC1	37%	0%	35µM*	-10%	-16%
Cc1ccc(NP(=O)(c2ccc(N(C)C)cc2NC(=O)c2cccs2)N2CCOCC2)cc1 (stereo unspecified)	21%	10%	?	0%	-9%
CC(C)(C)NC(=O)C(c1ccncc1)N(Cc1ccco1)C(=O)c1ccc(-c2ccccc2)[nH]1 (stereo unspecified)	?	69%	22µM*	?	50µM*
C/C=C/C(=O)[C@@H](C)[C@@H](/C=C/C[Si](C)(C)C)C(C)C	14%	.	.	.	-5%
COc1ccc(CN2C(=O)c3cccnc3C2O)cc1 (stereo unspecified)	-23%	?	?	40µM*	?
Cc1cc(/C=C(/C#N)C(=O)O)c(C)n1-c1cccc2ccccc12	-22%	-4%	7%[2.33 µM]	?	-33%
Cc1ccc(NC(=O)CCCN2C(=O)/C(=C/C=C/c3ccccc3)SC2=S)cc1	-24%	0%	-2%[59 µM]	-11%	-12%[57.1 µM]
CC1=[N+](CC(=O)c2ccccc2)CCn2cccc21	33%	-1%	32µM*	-29%	-17%
O=c1c(O[C@@H]2O[C@H](CO)[C@H](O)[C@H](O)[C@H]2O)c(-c2ccc(O)c(O)c2)oc2cc(O)cc(O)c12	.	.	13µM*	?	.
CCN(CCn1cccn1)C(=O)CCc1nnc(Cc2c[nH]c3ccccc23)o1	37%	4%	13%	1%	-11%
CCOC(=O)N1CCC(c2[nH][nH]c(=O)c2C)CC1	33%	-4%	40µM*	1%	-19%
COCCSc1nnc(NC(=O)Cc2ccc(OC)c(OC)c2)s1	26%	11%	?	-19%	-6%
COc1ccc(OC)c(-n2c(Cn3c(-c4ccccn4)nc4ccccc43)n[nH]c2=S)c1	?	3%	2.5µM*	?	7.9µM*
COc1ccc(OC)c(-n2c(-c3ccc(S(C)(=O)=O)cc3)cc(C=O)c2C)c1	9%	-2%	?	?	-21%
CC(NS(=O)(=O)c1ccc(Br)cc1)C(=O)NC1CCCCCC1 (stereo unspecified)	34%	0%	-13%	-9%	-11%
C/C(=N\NC(=O)c1ccc(N(C)C)cc1)c1ccc(C)c(C)c1	9%	-10%	45µM*	-7%	-22%
O=C1c2ccccc2C(=O)c2c(NCCc3ccc(O)cc3)ccc(NCCc3ccc(O)cc3)c21	.	.	1.8µM*	.	.
COc1ccc(Cn2nnnc2C(c2cccs2)N2CCN(c3ccccc3)CC2)cc1 (stereo unspecified)	8%	-1%	9%[59 µM]	14%	-31%
Cc1cc(C)cc(N(CC(=O)NCc2ccco2)C(=O)CCC(=O)Nc2ccccn2)c1	?	1%	-14%	-10%	-14%
Cc1cc(=O)[nH]c2[nH][nH]c(=O)c12	8%	2%	.	.	6.3µM*
COc1ccc(N2C(=O)[C@@H]3[C@H](C2=O)[C@H](C(=O)c2ccc(OC(C)=O)cc2)N2N=CC=C[C@@H]32)cc1	.	.	3.5µM*	?	.
Cc1cc(C)cc(NC(=O)Nc2ccc3nc(N4CCN(C)CC4)cc(C)c3c2)c1	24%	5%	-23%[59 µM]	0%[57.1 µM]	-4%
O=C(CCOc1ccccc1)N1CCN(c2ccc(O)cc2)CC1	?	11µM*	?	?	?
CCC1CCCCN1C(=O)CSc1nnc(-c2ccc(Cl)s2)o1 (stereo unspecified)	36%	-1%	14%	27%	2%

Compound activity deposited in PubChem BioAssay by National Center for Advancing Translational Sciences (NCATS).
